Experimental data taken from PubChem BioAssay (Tox21).
Calls of active or inactive are those of the source. Unless noted, calls come from the whole dose curve; as a rule, active = well fitted curve in the direction sought with a large enough effect in the repeat runs; inconclusive = weak or mixed curves; inactive = no such curve, though single readings can be large; an effect the other way counts as inactive or inconclusive.

Assays:
[1] = qHTS assay for small molecule agonists of the p53 signaling pathway (AID 651631; calls by dose curve; note: nearly all actives have a fitted effect of over 15% in size; note: potency is the fitted concentration of half-maximal effect)
Method in brief: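 Readout was fluorescence from the LiveBLAzer FRET substrate, applied for 2 h at room temperature after 16 h compound exposure at 37 °C. Cells were the p53RE-bla HCT-116 line, with beta-lactamase driven by p53 response elements.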

[2] = qHTS assay for small molecules that induce genotoxicity in human embryonic kidney cells expressing luciferase-tagged ATAD5 (AID 651632); note: nearly all actives have a fitted effect of over 15% in size; note: potency is the fitted concentration of half-maximal effect
Method in brief: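 Genotoxicity read-out via ATAD5-luciferase: HEK293T cells, 16 hr compound incubation at 37C, Amplite detection.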

[3] = qHTS assay for small molecule agonists of the p53 signaling pathway - cell viability (AID 651633; calls by dose curve; note: nearly all actives have a fitted effect of over 30% in size; note: potency is the fitted concentration of half-maximal effect)
Method in brief: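 p53RE-bla cells, seeded at 4,000 per well and rested 5 h at 37 C/5% CO2, received compounds in DMSO for 16 h at 37 C. CellTiter-Glo was then added, and luminescence was read after 30 min at room temperature to gauge cytotoxicity.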

[4] = qHTS assay for small molecules that induce genotoxicity in human embryonic kidney cells expressing luciferase-tagged ATAD5 - cell viability (AID 651634; calls by dose curve; note: nearly all actives have a fitted effect of over 25% in size; note: potency is the fitted concentration of half-maximal effect)
Method in brief: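 Live-cell protease activity (CellTiter-Fluor, fluorescence) indicates viability. HEK293T cells with luciferase-tagged ATAD5; 15.5 hr compound treatment at 37C.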

[5] = qHTS assay for small molecule disruptors of the mitochondrial membrane potential - cell viability (AID 720634; calls by dose curve; note: nearly all actives have a fitted effect of over 20% in size; note: potency is the fitted concentration of half-maximal effect)
Method in brief: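 Human hepatoma HepG2 cells were treated for 1 hr with test chemicals, then given m-MPI dye and CellTiter-Glo. Cell viability reflects luminescence proportional to cellular ATP.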

[6] = qHTS assay to test for compound auto fluorescence at 590 nm (red) in HepG2 cells (AID 720674)
Method in brief: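 Rose Bengal sodium served as the red fluorophore standard. HepG2 monolayers (overnight attachment, MEM with 10% FBS) were exposed to test compounds for 1 hr at 37 C and read at Ex 540/Em 590 nm.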

[7] = qHTS assay to test for compound auto fluorescence at 535 nm (green) in HepG2 cells (AID 720675)
[8] = qHTS assay to test for compound auto fluorescence at 460 nm (blue) in HEK293 cells (AID 720678)
Method in brief: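 Cells were seeded and left to adhere for 4-5 hr at 37C. Compounds were then pin-transferred. After an overnight incubation at 37C under 5% CO2, intrinsic fluorescence at 405/460 nm was measured and referenced to triamterene.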

[9] = qHTS assay to test for compound auto fluorescence at 590 nm (red) in HEK293 cells (AID 720679)
Method in brief: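 Each well held 2,000 HEK293 cells in medium containing 10% dialyzed FBS. Following 4-5 hr attachment at 37C, 23 nL test compound or DMSO was added; plates sat overnight, and red fluorescence (540/590nm) was recorded.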

[10] = qHTS assay to test for compound auto fluorescence at 460 nm (blue) in HEK293 cell free culture (AID 720681)
Method in brief: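 Test compounds were pinned into cell-free culture medium (DMEM with 10% FBS) and fluorescence was read directly at Ex/Em 405/460 nm. Signals were expressed as fluorescence equivalents of triamterene, with DMSO vehicle as control.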

[11] = qHTS assay to test for compound auto fluorescence at 535 nm (green) in HEK293 cell free culture (AID 720682)
Method in brief: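 Compounds were pin-transferred into cell-free DMEM with 10% FBS, and green fluorescence was read at excitation 485 nm and emission 535 nm. Intensities were expressed as fluorescein-equivalent values.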

[12] = qHTS assay to test for compound auto fluorescence at 590 nm (red) in HEK293 cell free culture (AID 720683)
Method in brief: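 Tox21 10K library compounds were pinned into cell-free DMEM with 10% FBS and fluorescence was read at excitation 540 nm. Activity is expressed as Rose Bengal sodium equivalency.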

[13] = qHTS assay to test for compound auto fluorescence at 590 nm (red) in HepG2 cell free culture (AID 720684)
Method in brief: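 Measured in medium alone (MEM containing 10% FBS) following pintool addition of compound; emission at 590 nm with 540 nm excitation, referenced to Rose Bengal sodium.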

[14] = qHTS assay to test for compound auto fluorescence at 460 nm (blue) in HepG2 cell free culture (AID 720685)
Method in brief: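 Compound (23 nL) or DMSO pinned into cell-free MEM with 10% FBS; blue fluorescence read at 405/460 nm excitation/emission, expressed as auto-fluorescence equivalency to triamterene.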

[15] = qHTS assay to test for compound auto fluorescence at 460 nm (blue) in HepG2 cells (AID 720687)
Method in brief: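 Cells (2,000/well in MEM with 10% FBS) attached overnight at 37 C, then were exposed to compound or DMSO for 1 hr at 37 C, 5% CO2. Fluorescence read at Ex/Em 405/460 nm, expressed as triamterene-equivalent signal.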

[16] = qHTS assay for small molecule disruptors of the mitochondrial membrane potential (AID 720635); note: potency is the fitted concentration of half-maximal effect
Method in brief: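 HepG2 cells (2,000/well) attached overnight at 37C, then took compound for 1 hr at 37C, 5% CO2. Mito-MPS dye was added for 30 min; fluorescence was read at 490/535 nm (monomers) and 540/590 nm (aggregates).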

[17] = qHTS assay to test for compound auto fluorescence at 535 nm (green) in HEK293 cells (AID 720680)
[18] = target: Glucocorticoid receptor (Homo sapiens) (UniProt P04150); experiment: qHTS assay to identify small molecule agonists of the glucocorticoid receptor (GR) signaling pathway (AID 720691; active = well fitted activation curve with a large enough effect in the signal ratio in the repeat runs, not every such curve was filed as active; inconclusive = weak or mixed curves, or effect the other way; inactive = no such curve, though single readings can be large or run the other way; the % refers to the signal ratio; note: potency is the fitted concentration of half-maximal effect); details: GR-bla HeLa, beta-lactamase reporter ratio, 18 h; activation: at 62.4 µM (top of the series)
Method in brief: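 Beta-lactamase reporter activity, read as fluorescence intensity, was measured in GR-bla HeLa cells exposed to compounds for 18 h at 37 C and then loaded with LiveBLAzer B/G FRET substrate for 2 h at room temperature.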

[19] = target: Glucocorticoid receptor (Homo sapiens) (UniProt P04150); experiment: qHTS assay to identify small molecule antagonists of the glucocorticoid receptor (GR) signaling pathway (AID 720692; active = well fitted inhibition curve with a large enough effect in the signal ratio in the repeat runs, not every such curve was filed as active; inconclusive = weak or mixed curves, or effect the other way; inactive = no such curve, though single readings can be large or run the other way; the % refers to the signal ratio)
Method in brief: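 Fluorescence from cleaved LiveBLAzer B/G FRET substrate reports GRE-driven beta-lactamase in HeLa cells; compounds are tested against 5 nM dexamethasone (final) over 18 h at 37 C, substrate incubation 2 h at room temperature.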

[20] = qHTS assay to test for compound auto fluorescence at 535 nm (green) in HepG2 cell free culture (AID 720686)

Measured: Potency

Glucocorticoid receptor (Homo sapiens), sequence (P04150 whole entry, looked up): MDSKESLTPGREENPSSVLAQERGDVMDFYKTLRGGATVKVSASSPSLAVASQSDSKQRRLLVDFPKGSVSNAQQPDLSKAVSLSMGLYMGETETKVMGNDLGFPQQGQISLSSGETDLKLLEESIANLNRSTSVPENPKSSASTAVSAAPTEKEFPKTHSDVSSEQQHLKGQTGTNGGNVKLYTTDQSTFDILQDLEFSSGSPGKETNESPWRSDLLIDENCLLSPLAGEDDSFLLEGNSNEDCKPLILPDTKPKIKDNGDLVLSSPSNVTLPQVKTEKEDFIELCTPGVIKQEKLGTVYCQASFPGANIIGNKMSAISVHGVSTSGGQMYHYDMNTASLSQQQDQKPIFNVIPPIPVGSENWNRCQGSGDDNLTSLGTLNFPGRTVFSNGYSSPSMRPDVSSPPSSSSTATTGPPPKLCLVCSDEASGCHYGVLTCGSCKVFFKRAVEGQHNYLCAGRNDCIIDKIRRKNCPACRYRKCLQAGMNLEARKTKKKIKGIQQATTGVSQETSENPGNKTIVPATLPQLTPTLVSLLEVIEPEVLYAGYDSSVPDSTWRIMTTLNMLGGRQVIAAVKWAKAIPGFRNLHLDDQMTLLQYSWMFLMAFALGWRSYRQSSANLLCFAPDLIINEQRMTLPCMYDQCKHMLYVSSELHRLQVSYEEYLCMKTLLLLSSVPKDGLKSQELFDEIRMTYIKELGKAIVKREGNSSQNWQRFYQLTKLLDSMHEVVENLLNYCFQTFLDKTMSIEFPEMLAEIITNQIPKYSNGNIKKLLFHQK

O=C(O)c1ccc(Cl)c(Cl)c1
not listed: [16] | [17] | [18] | [19] | [20]
inactive: all other assays above

CCCCCOC(=O)CCCC
not listed: [20]
inactive: all other assays above

CN1CCN(CCC(=O)N2c3ccccc3Sc3ccc(C(F)(F)F)cc32)CC1
not listed: [11] | [16] | [18] | [19]
inactive: all other assays above

C/C=C(\C)C(=O)OCc1ccccc1
not listed: [14] | [16] | [19]
inactive: all other assays above

Oc1cccc2cc3cccc(O)c3c(O)c12
not listed: [16] | [20]
inactive: all other assays above

O=C1c2ccccc2Cc2ccccc21
active: [16] 12.3 µM
not listed: [9] | [18] | [19]
inactive: all other assays above

NC(=O)N1C(=O)C(C(=O)c2cc(Cl)cs2)c2cc(F)c(Cl)cc21 (stereo not drawn)
active: [1] 2.17 µM | [3] 1.37 µM | [4] 27.3 µM | [5] 0.217 µM
not listed: [11] | [16] | [18] | [19] | [20]
inactive: all other assays above

CCN(C(=O)c1cc(C)cc(OC[C@H](C)Nc2ccncc2)c1)C(C)C
not listed: [16] | [18]
inactive: all other assays above

CCCCCCCCn1sc(Cl)c(Cl)c1=O
active: [1] 17.2 µM | [3] 30.6 µM | [4] 19.3 µM | [5] 27.3 µM
not listed: [9] | [14] | [16] | [18] | [19]
inactive: all other assays above

CS(=O)(=O)CCNCc1ccc(-c2ccc3ncnc(Nc4ccc(OCc5cccc(F)c5)c(Cl)c4)c3c2)o1
not listed: [12] | [18] | [19]
inactive: all other assays above

COc1cc(/C=C/C(=O)O[C@H]2CC[C@]34C[C@]35CC[C@]3(C)[C@@H]([C@H](C)CCC=C(C)C)CC[C@@]3(C)[C@@H]5CC[C@H]4C2(C)C)ccc1O
active: [1] 7.5 µM | [2] 7.5 µM | [18] 1.51 µM [inconclusive]
not listed: [16]
inactive: all other assays above

Cc1[nH]cnc1C[C@H]1CCc2c(C)c3ccccc3n2C1=O
not listed: [16]
inactive: all other assays above

C=C(C)C(=O)OCC[N+](C)(C)C
not listed: [11] | [12] | [16] | [17]
inactive: all other assays above

Cc1cccc(S(=O)(=O)O)c1C
not listed: [9] | [14] | [16]
inactive: all other assays above
